ChEMBL document CHEMBL1157539, “Thousands of chemical starting points for antimalarial lead identification” (Nature, 2010)

What was measured:
Format in all cases: functional
Plasmodium falciparum [1] = experiment: GSK_TCMDC: Inhibition of Plasmodium falciparum 3D7 in whole red blood cells, using parasite LDH activity as an index of growth. Test compounds present at 2uM
Plasmodium falciparum [2] = experiment: GSK_TCMDC: Inhibition of Plasmodium falciparum Dd2 in whole red blood cells, using parasite LDH activity as an index of growth. Test compounds present at 2uM
HepG2 = experiment: GSK_TCMDC: Percent inhibition of human HepG2 cell line. Test compounds present at 10uM.

SMILES | Inhibition (Plasmodium falciparum [1]) | Inhibition (Plasmodium falciparum [2]) | Inhibition (HepG2)
O=C(c1cncc(-c2ccccc2)c1)N(Cc1cncn1Cc1ccccc1F)CC1CC1 | 100% | 0% | 0%
Cl.Oc1ccc(C2CNCCc3c2cc(O)c(OCc2ccccc2)c3Cl)cc1 (stereo unspecified) | 98% | 8% | 14%
CC(=O)N1CCC(C(=O)Nc2ccc(-c3cccc(-c4nc5cc(C(F)(F)F)ccc5[nH]4)c3)cc2)CC1 | 88% | 33% | 82%
Cc1cc(Nc2cccc(C(F)(F)F)c2)nc2ccc(NC(=O)c3ccc(=O)[nH]c3)cc12 | 100% | 60% | 21%
CCc1c(C)nc(-n2nc(C)cc2NC(=O)c2cccc3ccccc23)[nH]c1=O | 98% | 89% | 39%
CCCNc1nc(NCc2c(C)cccc2C)nc(NC(C)(C)C)n1 | 91% | 89% | 15%
COc1ccc(-c2ccc(NC(=O)c3cccc(Cl)c3)cc2)cc1CN1CCCN(C)CC1.O=C(O)C(F)(F)F | 95% | 50% | 48%
O=C(O)C(F)(F)F.Oc1ccc(CCNc2nc(NCc3ccccc3-c3cccc(Cl)c3)nc(N3CCNCC3)n2)cc1 | 84% | 11% | 15%
Cc1cc(-c2cccc3c(C(=O)N4CCc5cc6nccc(N7CCCN(C)CC7)c6cc54)cccc23)cc(C)n1.Cl | 100% | 100% | 17%
CNc1cc(-c2ccc3ccnc(N)c3c2)nc(N)n1.O=CO | 100% | 81% | 23%
O=C(/C=C/c1ccc([N+](=O)[O-])cc1)N1CCC(CCN2CCC(c3c[nH]c4ccccc34)CC2)CC1 | 100% | 48% | 60%
O=C(/C=C/c1ccc(Cl)c(Cl)c1)NCCCCCN1CCN(C(=O)Nc2ccc(OC(F)F)cc2)CC1 | 99% | 0% | 20%
CCCCCN1CCC(NS(=O)(=O)c2cccc(C(=O)Nc3ccc(Cl)cc3)c2)CC1.O=C(O)C(F)(F)F | 88% | 29% | 24%
CC(=O)/N=C1\N=C(NC(C)=O)NC(C)(C)N1OCCCOc1ccc(Cl)c(Cl)c1 | 96% | 94% | 65%
Cl.O=C(/C=C/c1ccc(Cl)cc1)Nc1ccc2nc(CN3CCCC3)ccc2c1 | 85% | 30% | 47%
CC1CN(c2nc(NCCc3ccc(O)cc3)nc(NCc3ccccc3-c3ccc(C(F)(F)F)cc3)n2)CC(C)N1 (stereo unspecified) | 100% | 68% | 24%
COc1ccc2ccccc2c1C=NN=c1cc(C)[nH]c2c(C)cccc12 | 100% | 94% | 0%
CCOC(=O)NC1=NC(C)(C)N(OCc2ccc(Cl)c(Cl)c2)C(NC(=O)OCC)=N1 | 98% | 4% | 65%
Fc1ccc2[nH]c(-c3cccc(-c4cccc(CNCc5ccccc5)c4)c3)nc2c1.O=C(O)C(F)(F)F | 100% | 52% | 24%
COc1ccc2ccccc2c1CON1C(=N)N=C(N)NC1(C)C.Cl | 94% | 5% | 25%
CC(C)(C)c1cc(CN2CCN(Cc3ccccc3)CC2)cc(C(C)(C)C)c1O | 97% | 0% | 9%
Cc1csc(-c2nc(NCCc3c(C)noc3C)ncc2-c2ccsc2)n1 | 90% | 82% | 6%
Cc1ccc(C(=O)Nc2cccc(CN3CCCN(Cc4ccc(O)cc4)CC3)c2)cc1.O=C(O)C(F)(F)F | 88% | 5% | 0%
CCc1c(CCNCCCCCCNCCc2ccc(Br)cc2)ccc(OC)c1OC.Cl | 99% | 14% | 100%
c1ccn2c(Sc3ncnc4sccc34)ncc2c1 | 100% | 100% | 0%
COc1ccc2nc(C)cc(Nc3ccc(Cl)c(Cl)c3)c2c1 | 100% | 99% | 30%
C[C@H](Cc1ccc(OCCNC[C@H](O)c2cccc(Cl)c2)cc1)NC[C@H](O)c1ccc(Cl)c(Cl)c1.O | 83% | 64% | 69%
